PubChem BioAssay AID1239 (SRMLSC, 2008)
Screen size: about 190,000 compounds; about 3,100 (1.6%) were called active. The entries come from a sample that favours actives as a whole. Values without a mark were called inactive. Cut-off read from the data, not from the text of the source: active = fold change above about 3.3; inconclusive = no clear call, values can overlap the other calls; inactive = below that.

Test: NF-kB upregulation, human neuronal cells – cell-based, HTS, primary screen (AID 1239)
Settings: NF-kB reporter expression, at 12.5 µM, stronger effect = higher value

SMILES	fold change
O=C(COc1ccc([N+](=O)[O-])cc1)Nc1ccc(N2CCCC2)cc1	1.07
CCC(C)(NC(=O)c1ccccn1)C(=O)NC1CCCCC1 (stereo not drawn)	1.15
Cc1ccc(-n2c(C)cc(C(=O)CN3C(=O)C(=O)N(C4CCCC4)C3=O)c2C)cc1	0.71
COc1ccc(CNC(=O)COC(=O)/C=C/c2ccc(S(=O)(=O)N3CCOCC3)cc2)cc1	1
CCOC(=O)Cc1csc(NC(=O)COc2ccc3c(C)cc(=O)oc3c2)n1	0.61
Nc1[nH]c(=S)nc2nc(-c3ccccc3)c(-c3ccccc3)nc12	1.13
COc1ccc(-c2nc(-c3ccccc3)no2)c(OC)c1	1.5
Cc1cccc(-n2c(C)cc(/C=N/NC(N)=S)c2C)c1	1.29
O=C(O)/C=C/c1ccc(S(=O)(=O)N2CCCCCC2)cc1	1.17
COC(=O)[C@H](C)[C@H]1C[C@]1(C)[C@H](NC(=O)OCc1ccccc1)c1ccccc1	0.97
Oc1ccc(-c2csc(Nc3cccnc3)n2)cc1	3.24
N/C(=N\OC(=O)CCc1ccccc1)c1cccnc1	1.31
CSc1nc2c(c(=O)[nH]1)C(c1cccc(Cl)c1Cl)CC(=O)N2 (stereo not drawn)	1.18
O=C(c1ccc2ccccc2n1)N1CCN(c2ccccc2Cl)CC1	2.01
O=C(Nc1ccc2c(c1)OCCO2)C1CCCN(c2ncccn2)C1 (stereo not drawn)	4.28 (active)
CCCC(=O)Nc1ccc(C(=O)NCCCn2ccnc2)cc1	1.01
CN(C)c1nccc(NCc2ccccc2)c1C#N	1.55
CN1CCN(c2ccc(NC(=O)c3ccc4c(c3)OCCO4)cc2Cl)CC1	3.36 (active)
CCOc1ncccc1C(=O)OCc1cn2cc(Cl)ccc2n1	1.18
CN(c1ccc(C(=O)NCc2ccccn2)cc1)S(C)(=O)=O	1.11
CN(NC(=O)c1ccccc1)c1nc2ccccc2nc1C(F)(F)F	1.32
Cc1ccc(S(=O)(=O)N(NC2=NS(=O)(=O)c3ccccc32)C(=O)c2ccccc2)cc1	1.06
CCCn1c(NC(=O)C23CC4CC(CC(O)(C4)C2)C3)nc2ccccc21	0.92
Cn1c(N)c(C(=O)COC(=O)/C=C/c2ccc(OC(F)F)cc2)c(=O)n(C)c1=O	1.25
COc1ccc(OC)c(C(=O)CSc2nnc(-c3cccs3)o2)c1	1.11
O=C(CSc1cccc[n+]1[O-])c1ccc(-c2ccccc2)cc1	2.45

SMILES	fold change
Cc1ccc(NC(=S)NCc2ccccc2Cl)c(C)c1	0.92
Cc1nn(C)c(C)c1Sc1ccccc1N	0.93
CCOC(=O)c1sc2nc(SC)nc(-c3ccccc3)c2c1N	1.18
CCN(CC(=O)Nc1ccc(Cl)c(S(=O)(=O)N(C)C)c1)Cc1nc2ccccc2c(=O)[nH]1	0.79
O=C(Nc1ccccc1)Nc1nc2ccccc2s1	8.18 (active)
CC1CN/C(=C\C(=O)c2ccc(Br)cc2)C(=O)N1 (stereo not drawn)	4.31 (active)
Cc1cccc(C)c1Nc1nnc(SCC(=O)Nc2sccc2C#N)s1	1.08
CCOC(=O)CSc1nnc(-c2ccncc2)o1	1.05
CC(C)CCN1CCN(Cc2ccc(C(F)(F)F)cc2)CC1CCO (stereo not drawn)	0.9
Cc1ccc2c(c1)C(O)(CC(=O)c1cccc(-n3cccc3)c1)C(=O)N2 (stereo not drawn)	1.11
CCOC(=O)C(C)n1nc(-c2ccccc2)c2ccccc2c1=O (stereo not drawn)	0.91
COc1ccc(-n2ncc3c(N4CCc5ccccc54)ncnc32)cc1	0.87
O=C(Nc1ccc(Cl)cn1)Nc1cccs1	1.65
Cc1cc(NC(=O)Nc2ccccc2[N+](=O)[O-])no1	1.12
O=C(O)c1ccccc1-c1ccccc1C(=O)NCc1cccnc1	1.16
O=C(O)c1ccc(N/N=C/c2cn(-c3ccccc3)nc2-c2cccs2)cc1	6.86 (active)
COc1ccc(Nc2nc(-c3ccccc3)cs2)cc1	12.5 (active)
O=C(COc1ccc(NC(=O)c2ccccc2[N+](=O)[O-])cc1)c1ccc(F)cc1	1.07
Cc1csc(NC(=S)Nc2cccc(Cl)c2)n1	3.32 (active)
O=C1CN(C(=O)CN2C(=O)NC3(CCCCC3)C2=O)c2ccccc2N1	1.43
O=C(c1ccc(F)cc1)N1CCCC(c2nc(-c3cccs3)no2)C1 (stereo not drawn)	0.86
CC1=NCCN1S(=O)(=O)c1cccc([N+](=O)[O-])c1	1.03
CSc1ccccc1NC(=O)CN(C)CC(=O)Nc1ccc(Cl)cc1[N+](=O)[O-]	1.29
CN(C)c1ccnc2sc3c(=O)n(Cc4ccccc4)cnc3c12	0.86
S=c1[nH]nc(/C=C/c2ccccc2)o1	1.12
CCc1ccc(NC2Nc3cc(C)nn3S2)cc1 (stereo not drawn)	4.6 (active)

SMILES	fold change
O=C(c1cnn2ccccc12)N1CCc2ccccc21	3.74 (active)
O=C(CSCc1ccccc1)N1CCc2ccccc21	5.86 (active)
CN(C)c1ccnc(Nc2ccc(F)cc2)c1C#N	1.02
COc1ccc(-c2noc(-c3ccc(C)cc3)n2)cc1	5.86 (active)
O=C(NCCOc1ccccc1)c1ccccc1	4.39 (active)
O=C(Nc1nc(-c2cccnc2)cs1)c1ccccc1F	1.73
Cc1ccc2cc3cc(C(=O)N4CCCCCC4)oc3nc2c1	4.26 (active)
O=C(O)c1ccc(NC(=O)C2CCCCC2)cc1	1.04
CCOc1ccc2nc(NCCNC(=O)C(C)(C)C)c(C)cc2c1	1.12
COc1cccc2sc(NNC(=O)c3nc4ccccc4s3)nc12	1.13
O=C(/C=C/c1ccccc1)c1ccoc1	0.94
CCSc1ccccc1C(=O)Nc1ccc2c(c1)OCO2	1.88
O=C(CSc1ccccc1)Nc1ccc(NC(=O)c2ccco2)cc1	1.45
CC(=O)c1sc(N/N=C\c2ccc(C)cc2)nc1C	2.4
Cc1cc(NC(=O)CSc2nc3ccccc3n2CC(C)C)no1	1.74
CC(C)(C)[Si](OCC[C@@H]1C[C@@]1(C)[C@@H](NP(=O)(c1ccccc1)c1ccccc1)c1ccccc1)(c1ccccc1)c1ccccc1	3.34 (active)
CC(=O)Nc1ccn(Cc2c(F)cccc2Cl)n1	1.2
Cn1cc(CCC(=O)N2CCCC(C(=O)c3ccc(C(C)(C)C)cc3)C2)cn1 (stereo not drawn)	0.83
Cc1ccc2c(=O)oc(N(C)C)nc2c1	0.93
Cn1cc(-c2ccccc2)cc(C#N)c1=O	1.11
O=C(O)Cc1sc(-c2ccc(C(=O)O)cc2)nc1-c1ccccc1	1.21
COc1cc(OC)c(C2=NOC(C(=O)Nc3c(C)n(C)n(-c4ccccc4)c3=O)C2)cc1Cl (stereo not drawn)	0.97
Cc1ccc(NC(=O)c2cc(-c3ccc(C)o3)nc3ccccc23)nc1	0.88
CCOc1ccc2nc(Nc3nc4ccc(NC(C)=O)cc4s3)sc2c1	0.85
CCOC(=O)Cn1nnnc1C	0.94
COc1ccc(NS(=O)(=O)c2cc(NC(=O)C3CCCCC3)ccc2N2CCOCC2)cc1	0.72

SMILES	fold change
COc1ccccc1-n1ccnc1SCC(=O)NC(C)(C)C	1.09
CSc1ccccc1C(=O)NCc1ccccc1	1.09
O=C(Nc1cccc(S(=O)(=O)Nc2ccc(Cl)cc2)c1)c1ccc2c(c1)OCCO2	0.68
Cc1nnc(SCCCCSc2nnc(C)c(=O)[nH]2)[nH]c1=O	1.03
O=C(COc1ccccc1[N+](=O)[O-])NC1CC1	1.17
Cc1nc(-c2ccc(NC(=O)c3cccs3)cc2)cs1	5.59 (active)
N#C/C=C\Oc1ccc(Cl)cc1N	3.39 (active)
Cc1ccc(OCC(=O)NC(C)c2ccccc2)c([N+](=O)[O-])n1 (stereo not drawn)	1.1
COc1ccc(/C=C(\C#N)C(=O)ONC2=NCCCCC2)cc1	1.26
C=C1c2cc(CC)ccc2NC(=O)N1c1ccc(C)cc1	1.19
CC(C)(C)n1ncc2c(=O)n(Cc3ccc(Cl)cc3)cnc21	1.03
O=c1oc2ccccc2cc1-c1csc(Nc2ccc(O)cc2)n1	7.39 (active)
O=C(Nc1ccn(Cc2ccccc2)n1)c1n[nH]c([N+](=O)[O-])c1Cl	3.79 (active)
COc1ccc(NC(=S)N2N=CCC2c2ccccc2)cc1 (stereo not drawn)	3.93 (active)
O=C(NCCC1=CCCCC1)C1CCN(Cc2cnn(-c3ccccc3)c2-n2cccc2)CC1	0.8
Cc1ccc(-c2nnc(-c3ccc(NC(=O)c4cccs4)cc3)o2)cc1	1.45
COc1ccc(-n2ncc3c(N4CCCc5ccccc54)ncnc32)cc1	1
COc1cc(S(=O)(=O)N2CCOCC2)ccc1NC(=O)COc1ccc(N(C)S(=O)(=O)c2ccc(C)cc2)cc1	0.76
Cc1c(NC(=O)Nc2ccccc2)cccc1[N+](=O)[O-]	1.43
Cc1ccn(-c2cccc(-n3ccc(C)n3)n2)n1	3.56 (active)
CC1=NN(c2ccccc2)C(=O)C1C(=O)c1ccc([N+](=O)[O-])cc1 (stereo not drawn)	0.91
CC(=O)Nc1cccc(-c2csc(Nc3cccc(C)n3)n2)c1	8.2 (active)
C=CCSc1nc2ccccc2[nH]1	1.17
Cc1ccc(C(=O)Nc2cccc3ncccc23)cc1[N+](=O)[O-]	1.38
O=C(NCc1ccccc1)C1=C[C@@H](c2ccc(C(F)(F)F)cc2)C[C@@H](OCc2ccc(CO)cc2)O1	0.94
